Tau fibril ThT = blocks human tau fibril formation measured by thioflavin T; P10636; Potency, µM (top dose mostly 57.4 µM), for inactives: top-dose activity, negative = inhibition, hits mostly inhibitors; AID 1460; 270,000 tested, 2.1% active; recombinant tau K18 P301L, heparin-induced fibrillization, ThT fluorescence; also: nearly all actives have a fitted effect of over 55% in size
Target sequence (P10636 561-689 P618L limits assumed): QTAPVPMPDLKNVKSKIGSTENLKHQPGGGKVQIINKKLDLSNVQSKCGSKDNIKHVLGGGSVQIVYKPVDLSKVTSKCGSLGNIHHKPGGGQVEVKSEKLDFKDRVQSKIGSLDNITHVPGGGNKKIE
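In this qHTS, human K18 P301L tau is incubated with compound and heparin for 6 hr at 37 C, and Thioflavin T fluorescence then reports fibril load.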
Tau fluor cs = counter-screen for tau fibril formation inhibitors; tau K18 P301L Alexa594 fluorescence, heparin fibrillization; Potency, µM (series often up to 57.7 µM), without a hit: top-dose activity change, negative = decrease; 280,000 tested, 0.93% active; also: nearly all actives have a fitted effect of over 55% in size
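Human tau K18 P301L (15 uM unlabeled, 0.24 uM Alexa 594-labeled) in 100 mM sodium acetate pH 7 with 20 uM heparin, 6 hr at 37 C. ThT 30 uM added, 1 hr ambient; Alexa 594 FP and total fluorescence read at 555/632 nm.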
TexasRed fluor = alters Texas Red total fluorescence, flagging assay interference. TRb/SRC2 Texas Red total fluorescence interference. Potency, µM (doses to about 106 µM), for the others: top-dose fluorescence change, negative = quenching. 280,000 tested, 0.29% active. AID 1479; active = well fitted curve in either direction with a large enough effect; inconclusive = small, poorly fitted or top-dose-only effect
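Human TRb ligand-binding domain at 0.6 uM with 20 nM Texas Red SRC2 peptide in Tris buffer containing 1 uM T3 and 5% DMSO, incubated with compound 5 h at ambient temperature. Total fluorescence (555/632 nm) calculated as parallel + 2 × perpendicular.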
TRb SRC2 PPI = disrupts binding of human TR beta to SRC2 | Potency, µM (series often up to 106 µM), inactives show at the top dose activity change, negative = inhibition, actives largely listed as inhibitors | TRbeta-SRC2 peptide binding, fluorescence polarization; receptor liganded with 1 µM T3 | 280,000 tested, 0.065% active;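 also: plate controls were bound peptide for no effect and peptide without receptor for full effect; nearly all actives have a fitted effect of over 50% in size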
Target sequence (P10828 whole entry, looked up): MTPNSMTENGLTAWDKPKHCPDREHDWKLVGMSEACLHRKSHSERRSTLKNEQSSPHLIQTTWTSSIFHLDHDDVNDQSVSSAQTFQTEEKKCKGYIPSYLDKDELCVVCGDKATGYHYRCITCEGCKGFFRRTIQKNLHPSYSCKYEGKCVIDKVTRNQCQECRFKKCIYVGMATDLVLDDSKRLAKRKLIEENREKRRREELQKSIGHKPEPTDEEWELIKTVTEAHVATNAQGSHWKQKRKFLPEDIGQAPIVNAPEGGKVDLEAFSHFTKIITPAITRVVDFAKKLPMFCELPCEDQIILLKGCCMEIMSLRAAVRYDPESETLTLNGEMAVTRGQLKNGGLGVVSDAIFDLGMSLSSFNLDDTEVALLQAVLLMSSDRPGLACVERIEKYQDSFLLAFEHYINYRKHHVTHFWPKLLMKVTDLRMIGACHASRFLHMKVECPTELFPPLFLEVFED
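Fluorescence polarization of 20 nM Texas Red SRC2 peptide with 0.6 uM human TRb ligand-binding domain, in Tris buffer with 1uM T3 and 5% DMSO. Incubated 5 hr ambient; normalized to unbound and bound controls.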
Tau fibril FP = inhibitors of human tau fibril formation; 280,000 tested, 0.39% active; K18 P301L tau heparin fibrillization, Alexa594 FP, 6 h; Potency, µM (highest dose often 57.7 µM), for the others: at the top dose activity, negative = inhibition, most hits filed as inhibitors; P10636; also: nearly all actives have a fitted effect of over 55% in size
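Human tau K18 […] P301L fragment, 15 uM unlabeled plus 0.24 uM Alexa 594-labeled tau (final), with compound and 20 uM heparin in 100 mM sodium acetate pH 7; 6 hr at 37 C, then Alexa 594 FP read.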
* hit, by the source's call; [ ] = remark or other dose. This is a sample that favours compounds with a hit; in the whole collection about 3.1% have one here. Unless noted, calls follow the shape of the dose curve; as a rule, active = well fitted curve in the direction sought with a large enough effect; inconclusive = small, poorly fitted or top-dose-only effect, or another doubt; inactive = no such curve, though single readings can be large; an effect the other way counts as inactive or inconclusive. Unless noted, % is scaled to controls: 0 for no effect and ±100 for the full control effect; potency is read from the fitted curve at half-maximal effect.

Screening CC1CCN(c2ccc(NC(=O)Cc3ccccc3)cc2)CC1 returned Tau fibril ThT -15%, Tau fluor cs -12%, TexasRed fluor 1%, TRb SRC2 PPI -3% and Tau fibril FP 3%.
`Clc1nssc1=Nc1ccc(Br)cc1` gave Tau fibril ThT 13µM*, Tau fluor cs -25%, TexasRed fluor -2%, TRb SRC2 PPI -7% and Tau fibril FP inconclusive.
For N=C1CCC(=N)c2c1c(O)c1ccccc1c2O the results were Tau fibril ThT 13µM*, Tau fluor cs inconclusive, TexasRed fluor 45µM*[fluorescent], TRb SRC2 PPI 32µM* and Tau fibril FP 25µM*.
Screening CCN(CC)S(=O)(=O)c1cccc(C(=O)N/N=C/c2ccc(O)c(O)c2O)c1 returned Tau fibril ThT 3.2µM*, Tau fluor cs inconclusive, TexasRed fluor -28%, TRb SRC2 PPI -5% and Tau fibril FP 8.9µM*.
For CCC1=C(c2ccc(C)cc2)S(=O)(=O)N=C1N1CCC(C(=O)NCc2ccc(N(C)C)cc2)CC1 the results were Tau fibril ThT -5%, Tau fluor cs -2%, TexasRed fluor -7%, TRb SRC2 PPI 1% and Tau fibril FP 12%.
For CCCSC1=C(C#N)C(c2cc(OC)ccc2OC)CC(=O)N1 (stereo unspecified) the results were Tau fibril ThT -4%, Tau fluor cs -6%, TexasRed fluor -2%, TRb SRC2 PPI 4% and Tau fibril FP 2%.
For COc1cc2c3cc1Oc1c(OC)c(OC)cc4c1[C@@H](Cc1ccc(OC(=O)c5ccc([N+](=O)[O-])cc5)c(c1)Oc1ccc(cc1)C[C@@H]3N(C)CC2)N(C)CC4 the results were TexasRed fluor -4% and TRb SRC2 PPI 1%.
For Cc1ccc(S(=O)(=O)Nc2ccc(NS(=O)(=O)c3ccc(C)cc3)c3ncccc23)cc1 the results were TexasRed fluor -2% and TRb SRC2 PPI -2%.
Screening CCOC(=O)CN1C(=O)N[C@@H](c2cccc(F)c2)C(C(=O)OC)=C1C returned Tau fibril ThT 2%[11.5 µM], Tau fluor cs -3%[11.6 µM], TexasRed fluor -2%[11.2 µM], TRb SRC2 PPI 2%[11.2 µM] and Tau fibril FP -7%[11.6 µM].
CC1C/C(=C/c2ccco2)C(=O)/C(=C/c2ccco2)C1 (stereo unspecified) was read as Tau fibril ThT 25µM*, Tau fluor cs -29%, TexasRed fluor -1%, TRb SRC2 PPI -3% and Tau fibril FP inconclusive.
Screening Cn1c(=O)c2c(n3c4ccccc4nc13)NC(=O)CC2c1ccccc1F (stereo unspecified) returned Tau fibril ThT -7%, Tau fluor cs -3%, TexasRed fluor -1%, TRb SRC2 PPI 6% and Tau fibril FP -1%.
CCOc1ccc(N=C/C=C/c2ccccc2)c(O)c1 was read as Tau fibril ThT 4.5µM*, Tau fluor cs inconclusive, TexasRed fluor -1%, TRb SRC2 PPI -9% and Tau fibril FP inconclusive.
For O=C(Cc1ccc(F)cc1)Nc1nnc(SCC(=O)NC2CCCC2)s1 the results were Tau fibril ThT 1%, Tau fluor cs 9%, TexasRed fluor 1%, TRb SRC2 PPI -3% and Tau fibril FP -10%.
`CCN(CC)c1ccc(/C=N/NC(=O)c2ccc(Br)o2)cc1` gave Tau fibril ThT 3.2µM*, Tau fluor cs inconclusive, TexasRed fluor -8%, TRb SRC2 PPI 5% and Tau fibril FP 12%.
Clc1cccc(Nc2nc(-c3ccncc3)nc3ccccc23)c1 was read as Tau fibril ThT -8%, Tau fluor cs -22%, TexasRed fluor -1%, TRb SRC2 PPI -1% and Tau fibril FP -11%.
`CCOC(=O)Cc1c(C)nc2c(-c3ccc(Cl)cc3)c[nH]n2c1=O` gave Tau fibril ThT inconclusive, Tau fluor cs -10%, TexasRed fluor -1%, TRb SRC2 PPI 5% and Tau fibril FP 11%.
Screening Cc1ccc(-c2nnnn2C2C/C(=N\NC(N)=S)C3OCC2O3)cc1 (stereo unspecified) returned Tau fibril ThT -2%, Tau fluor cs -3%, TexasRed fluor -5%, TRb SRC2 PPI -8% and Tau fibril FP 3%.
Screening CCN1C(=O)c2cccc3c(NS(=O)(=O)c4ccc(NC(C)=O)cc4)ccc1c23 returned Tau fibril ThT -6%, Tau fluor cs -2%, TexasRed fluor 2%, TRb SRC2 PPI 1% and Tau fibril FP 4%.
For O=C1Nc2ccccc2/C1=C/C(=O)c1cccs1 the results were Tau fibril ThT 18µM*, Tau fluor cs -26%, TexasRed fluor 0%, TRb SRC2 PPI 13% and Tau fibril FP 3%.
Screening CCOC(=O)C(C(C)C)C(N)Cc1ccc(F)cc1 (stereo unspecified) returned Tau fibril ThT 0%, Tau fluor cs 4%, TexasRed fluor -3%, TRb SRC2 PPI -4% and Tau fibril FP 4%.
Screening CC[C@H](NC(C)C)[C@H](O)c1ccc(O)c(O)c1 returned TexasRed fluor 0% and TRb SRC2 PPI -3%.
For O=C(Nc1ccc(Cl)cc1)Nc1ccccc1NS(=O)(=O)c1cccs1 the results were Tau fibril ThT inconclusive, Tau fluor cs 14µM*[quencher], TexasRed fluor 0%, TRb SRC2 PPI 1% and Tau fibril FP inconclusive.
Screening CC(C)(C)C1=CC=C(C(C)(C)C)C(=O)C1=O returned Tau fibril ThT 18µM*, Tau fluor cs inconclusive, TexasRed fluor 1%, TRb SRC2 PPI 4% and Tau fibril FP 18µM*.
Screening O=C(Nc1ccccc1)Nc1ccc(Br)c(Cl)c1 returned Tau fibril ThT inconclusive, Tau fluor cs inconclusive, TexasRed fluor 3%, TRb SRC2 PPI 2% and Tau fibril FP 14µM*.
CCNc1nc(N)nc(Cl)n1 was read as TexasRed fluor -5%[201 µM] and TRb SRC2 PPI -4%[201 µM].
CCN1CCc2c(sc(N)c2C#N)C1 was read as Tau fibril ThT inconclusive, Tau fluor cs -9%, TexasRed fluor 6%, TRb SRC2 PPI 0% and Tau fibril FP -9%.
`COc1ccc(-c2ccc3c(N)c(C(=O)Nc4ccc(C)cc4C)sc3n2)cc1OC` gave Tau fibril ThT inconclusive, Tau fluor cs 8.9µM*[quencher], TexasRed fluor -2%, TRb SRC2 PPI -1% and Tau fibril FP 5%.
`COc1cc(-c2nc(-c3ccccc3)c(-c3cccs3)[nH]2)cc(OC)c1OC` gave Tau fibril ThT -21%, Tau fluor cs inconclusive, TexasRed fluor 0%, TRb SRC2 PPI -5% and Tau fibril FP inconclusive.

Screening results: PubChem, National Center for Advancing Translational Sciences (NCATS)
